Bioassay records deposited in PubChem BioAssay by several laboratories.
Only some compounds are listed: those with a hit (about 1.3% of all), similar ones and a draw of the others.
GALR2 antag = antagonists of human galanin receptor 2 (GALR2); O43603; GALR2-expressing cells, antagonist mode; actives 0.39% (n = 140,000); AID 828; inhibition, % at 4 µM;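 further: cells stimulated with galanin 1-16 at roughly its EC80; 0% = agonist challenge control and 100% = basal control without agonist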
Target sequence (O43603 whole entry, looked up): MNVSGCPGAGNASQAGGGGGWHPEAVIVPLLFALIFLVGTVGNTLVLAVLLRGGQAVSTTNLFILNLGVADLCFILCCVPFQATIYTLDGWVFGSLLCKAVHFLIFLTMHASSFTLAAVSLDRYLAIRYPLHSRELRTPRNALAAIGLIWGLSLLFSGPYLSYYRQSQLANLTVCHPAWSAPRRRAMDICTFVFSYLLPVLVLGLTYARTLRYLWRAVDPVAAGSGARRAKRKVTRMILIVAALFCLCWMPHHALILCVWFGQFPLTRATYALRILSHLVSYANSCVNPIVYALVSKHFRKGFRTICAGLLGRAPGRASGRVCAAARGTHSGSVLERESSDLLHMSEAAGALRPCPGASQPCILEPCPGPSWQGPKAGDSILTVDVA
S1P2 antag = blocks the human S1P2 receptor | cell-based S1P2 antagonist assay, inhibition at 5 uM | inhibition, % at 5 µM | actives 0.21% (n = 97,000) | O95136 | AID 736; in the data active means inhibition above about 45%;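 further: CRE beta-lactamase reporter cells expressing human S1P2 stimulated with S1P; 0% = agonist at EC80 alone and 100% = agonist plus reference antagonist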
S1P2 ag = agonists of human S1P2 receptor. O95136. actives 0.46% (n = 97,000). activation, % at 4.5 µM. AID 729. S1P2-expressing cell line, agonist reporter read-out; in the data active means activation above about 16%;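 further: 0% = vehicle low control and 100% = maximal reference agonist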
cytoskel mod = alters cytoskeleton assembly in HUVEC cells. HUVEC TNFa F-actin phalloidin imaging, high content. inhibition, % at 2 µM. actives 0.18% (n = 91,000). AID 836;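 active means inhibition above the batch mean plus 3 SD and confirmed as a hit by visual image inspection, cut at about 30% in these data, passing the limit was not always enough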
GALR2 agonist = agonists of human galanin receptor 2 (GALR2); GALR2-expressing cells, agonist activation read-out; actives 0.48% (n = 140,000); O43603; activation, % (test concentration not listed); AID 803; in the data active means activation above about 5%, passing the limit was not always enough;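 further: 0% = vehicle buffer wells and 100% = reference agonist at full effect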
GALR2 ant conf = GALR2 (human) antagonism confirmed; AID 866; GALR2-expressing cells, antagonist mode, inhibition; shares compounds with GALR2 antag; inhibition, % at 4 µM; actives 60% (n = 480);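 further: cells stimulated with galanin at about its EC80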
BLA inh counter = counter-screen for GALR2 antagonists: beta-lactamase reporter inhibitors; AID 867; actives 36% (n = 480); inhibition, % at 4.2 µM; CHO NFAT-BLA reporter, beta-lactamase FRET, thapsigargin-stimulated; shares compounds with GALR2 antag;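 active means inhibition above the mean inhibition across tested compounds plus 3 SD, cut at about 27% in these data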;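 further: 0% = 500 nM thapsigargin stimulated wells and 100% = unstimulated BSA only wells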
The depositor's hits bear a star; ! = not confirmed by another sample. Unless noted, no stated cut-off is given here; in the data, active means inhibition above about 27%; inactive means the rest.

How did Cc1c(N=Nc2c(O)n(C)c(=O)n(C)c2=O)c(=O)n(-c2ccccc2)n1C do in these assays?
GALR2 antag: -6; GALR2 agonist: -1

How did CCCCCc1nc2c(c(=O)c3ccccc3n2C)c(=O)n1C1CCCCCC1 do in these assays?
GALR2 antag: -2; GALR2 agonist: 7.3*

Results for Nc1c(C(=O)NCCc2ccccc2)c2nc3ccccc3nc2n1CCN1CCOCC1 ?
GALR2 antag: -12; S1P2 antag: -28; S1P2 ag: 31*; cytoskel mod: 2; GALR2 agonist: 25*

What do the screens show for `Cc1cc(Cl)nc(N)n1`?
GALR2 antag: -8; GALR2 agonist: 0

How did Cc1cccc(N2CCc3c2nc2ccccc2c3N)c1 do in these assays?
GALR2 antag: 31*!; S1P2 antag: 24; S1P2 ag: -7; cytoskel mod: -1; GALR2 agonist: -3; GALR2 ant conf: 36*; BLA inh counter: 11

How did C=CCNC(=O)c1c(N)n(Cc2ccco2)c2nc3ccccc3nc12 do in these assays?
GALR2 antag: -19; S1P2 antag: -15; S1P2 ag: 18*; cytoskel mod: -6; GALR2 agonist: 6.4*

What do the screens show for `CCCCn1c(N)c(C(=O)NCCN2CCOCC2)c2nc3ccccc3nc21`?
GALR2 antag: -4; S1P2 antag: -17; S1P2 ag: 2; cytoskel mod: -27; GALR2 agonist: 3

How did C(CCc1nn[nH]n1)CCc1nn[nH]n1 do in these assays?
GALR2 antag: -7; GALR2 agonist: -1

Results for CCCCCc1nc2ccccc2c(=O)n1-c1ccccc1[N+](=O)[O-] ?
GALR2 antag: -15; GALR2 agonist: -1

How did CN1C2CCC1/C(=C/c1ccccn1)C(=O)/C2=C\c1ccccn1 do in these assays?
GALR2 antag: 102*; GALR2 agonist: -3; GALR2 ant conf: 102*; BLA inh counter: 105*

Results for CC(=O)C1C2c3ccccc3O[C@@]1(C)N=c1s/c(=C/c3ccoc3)c(=O)n12 (stereo not given in full) ?
GALR2 antag: 3; GALR2 agonist: 1
